Results from PubChem BioAssay (NCI).
Values joined by “and” are separate entries in the source; they are usually repeats but may differ in a detail not shown here. Equal entries are not always repeated. About 83,000 compounds went through this panel and 20% of them were active in at least one assay; those are over-represented in the sample as a whole.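 Activity criterion: percent growth below 10, measured after cells in 96-well plates were exposed to a single compound concentration for 48 hours.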 Active and inactive are the calls of the source.

Experiments:
Assay in all cases: NCI-60 one-dose screen, 48 h (100 = growth as untreated, 0 = no growth, -100 = all killed)
Settings in all cases: 10 µM unless noted
RPMI-8226 leukemia = test system: RPMI-8226 leukemia
OVCAR-8 ovarian = test system: OVCAR-8 ovarian
OVCAR-5 ovarian = test system: OVCAR-5 ovarian
OVCAR-4 ovarian = test system: OVCAR-4 ovarian
SK-OV-3 ovarian = test system: SK-OV-3 ovarian
IGROV1 ovarian = test system: IGROV1 ovarian
OVCAR-3 ovarian = test system: OVCAR-3 ovarian
HS 578T breast = test system: HS 578T breast
NCI/ADR-RES ovarian = test system: NCI/ADR-RES ovarian
BT-549 breast = test system: BT-549 breast
MDA-MB-435 melanoma = test system: MDA-MB-435 melanoma
SW-620 colon = test system: SW-620 colon
MCF7 breast = test system: MCF7 breast
HCT-116 colon = test system: HCT-116 colon
HCC-2998 colon = test system: HCC-2998 colon
KM12 colon = test system: KM12 colon
T-47D breast = test system: T-47D breast

| SMILES | growth (RPMI-8226 leukemia) | growth (OVCAR-8 ovarian) | growth (OVCAR-5 ovarian) | growth (OVCAR-4 ovarian) | growth (SK-OV-3 ovarian) | growth (IGROV1 ovarian) | growth (OVCAR-3 ovarian) | growth (HS 578T breast) | growth (NCI/ADR-RES ovarian) | growth (BT-549 breast) | growth (MDA-MB-435 melanoma) | growth (SW-620 colon) | growth (MCF7 breast) | growth (HCT-116 colon) | growth (HCC-2998 colon) | growth (KM12 colon) | growth (T-47D breast) |
| --- | --- | --- | --- | --- | --- | --- | --- | --- | --- | --- | --- | --- | --- | --- | --- | --- | --- |
| CCCCCN(CCCCC)CC(O)c1cc2c(c3ccccc13)CCCC2 (stereo not given) | 15.4% (inactive) and 34.8% (inactive) | 88.6% (inactive) and 94.3% (inactive) | 66.9% (inactive) and 55.6% (inactive) | 60.9% (inactive) and 59.9% (inactive) | 84.2% (inactive) and 79% (inactive) | 48.9% (inactive) and -1.04% (active) | 71.9% (inactive) and 54.4% (inactive) | 85.6% (inactive) and 2.9% (active) | 70% (inactive) and 63.7% (inactive) | 88.8% (inactive) and 59.8% (inactive) | 83.4% (inactive) and 69.8% (inactive) | 28.9% (inactive) and 30.4% (inactive) | 44.8% (inactive) and 23.5% (inactive) | 20.2% (inactive) and 17.9% (inactive) | 13.1% (inactive) | 50.5% (inactive) and 35.3% (inactive) | – |
| CC(=O)Oc1cc(C(=O)O)cc(OC(C)=O)c1OC(C)=O | 96.7% (inactive) and 102% (inactive) | 103% (inactive) and 99.9% (inactive) | 117% (inactive) and 94.9% (inactive) | 109% (inactive) and 97% (inactive) | 94.1% (inactive) and 102% (inactive) | 130% (inactive) and 95.8% (inactive) | 105% (inactive) | 99.5% (inactive) and 112% (inactive) | 103% (inactive) and 96.7% (inactive) | 110% (inactive) and 102% (inactive) | 116% (inactive) and 106% (inactive) | 103% (inactive) and 107% (inactive) | 102% (inactive) and 93% (inactive) | 100% (inactive) and 90.3% (inactive) | 102% (inactive) and 100% (inactive) | 112% (inactive) and 106% (inactive) | – |
| O=[N+]([O-])c1ccc(/C=N\NC(=S)Nc2ccc(F)cc2)cc1 | 100% (inactive) and 85.2% (inactive) | 94.1% (inactive) and 95.3% (inactive) | 115% (inactive) and 94.7% (inactive) | 92.6% (inactive) | 98.5% (inactive) and 91.7% (inactive) | – | 129% (inactive) and 109% (inactive) | 93.4% (inactive) | – | 97.9% (inactive) | 109% (inactive) and 101% (inactive) | 106% (inactive) and 94.1% (inactive) | 89% (inactive) and 97.8% (inactive) | 71.7% (inactive) and 53% (inactive) | 106% (inactive) and 87.6% (inactive) | 98.6% (inactive) and 81.3% (inactive) | 94.5% (inactive) and 88.4% (inactive) |
| Fc1ccccc1Nc1n[nH]c(=S)s1 | 110% (inactive) | 103% (inactive) | 99.2% (inactive) | 122% (inactive) | 110% (inactive) | 126% (inactive) | 107% (inactive) | 107% (inactive) | 115% (inactive) | 112% (inactive) | 117% (inactive) | 105% (inactive) | 105% (inactive) | 98% (inactive) | 110% (inactive) | 104% (inactive) | – |
| NCCSC(C[N+](=O)[O-])c1ccccc1Cl (stereo not given) | -22.6% (active) | 61% (inactive) | 99.5% (inactive) | 102% (inactive) | 112% (inactive) | – | -75.7% (active) | -1.76% (active) | 106% (inactive) | 81.1% (inactive) | -24.7% (active) | -51.3% (active) | -19.1% (active) | -83.9% (active) | -77.8% (active) | -55.6% (active) | 87.5% (inactive) |
| CC(=O)Nc1ccc2cc3ccc(NC(C)=O)cc3nc2c1 | 54.5% (inactive) and 94.8% (inactive) | 88.7% (inactive) and 85.6% (inactive) | 89.2% (inactive) and 63.4% (inactive) | 87.1% (inactive) and 98.3% (inactive) | -13.4% (active) and 67.8% (inactive) | 85.8% (inactive) and 101% (inactive) | 85.8% (inactive) and 99.2% (inactive) | 84.3% (inactive) and 87.3% (inactive) | – | 106% (inactive) and 92.9% (inactive) | 83.6% (inactive) and 92.6% (inactive) | 90% (inactive) and 91.3% (inactive) | 68.3% (inactive) and 85.1% (inactive) | 92.3% (inactive) and 81.3% (inactive) | 77.1% (inactive) | 79.6% (inactive) and 89.5% (inactive) | 81.6% (inactive) and 69.9% (inactive) |
